Several values for one entry are separate records, joined by “and”; a condition that tells them apart may be missing. Identical values can stand only once. Results filed as inconclusive are left out. Where a structure was tested more than once in an assay, its records may differ in their call. Activity calls are given as the source filed them. Unless noted, calls come from the whole dose curve; as a rule, active = well fitted cell-killing curve with a large enough effect in the repeat runs; inconclusive = weak or mixed curves, or effect the other way; inactive = no such curve, though single readings can be large or run the other way.
test: qHTS assay to identify small molecule antagonists of the vitamin D receptor (VDR) signaling pathway - cell viability counter screen (AID 743225); details: VDR-bla HEK293T viability, CellTiter-Glo luminescence, 16 h; series mostly up to 61 µM; viability change, negative = cytotoxic: at the top concentration
Summary of the method: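 In this counter screen, VDR-bla HEK 293T cells receive test compound plus 3 nM final calcitriol for 16 h at 37C. Room-temperature steps of 2 h with the beta-lactamase substrate, then 30 min with CellTiter-Glo, precede the luminescence read.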
% is set by controls: 0 for no effect and ±100 for the full control effect; potency is the fitted concentration of half-maximal effect.
Note: nearly all actives have a fitted effect of over 50% in size.

Question: Which Potency does the source give for `CCCCCCCCCCCCCCCC[n+]1ccccc1` here?
Answer: The Potency was 24.2 µM (active) [middle of 4 runs].

Question: With `CC(=O)OC1(c2ccccc2)CCN(CCc2ccccc2)CC1` as the molecule, how does the “viability change, negative = cytotoxic” value read?
Answer: Its value is -15.4% [at 78.8 µM] (inactive).

Question: With `Oc1ccc(C2(c3ccc(O)cc3)CCCCC2)cc1` as the molecule, how does the Potency read?
Answer: Its Potency is 36.8 µM (active).

Question: With `ClC1=C(Cl)C2(Cl)C3C(Cl)C=CC3C1(Cl)C2(Cl)Cl` (stereo not given) as the molecule, how does the Potency read?
Answer: Its Potency is “inactive”.

Question: With `CC(C)(C)c1cc([N+](=O)[O-])cc(C(C)(C)C)c1O` as the molecule, how does the Potency read?
Answer: The Potency was 12.3 µM (active).

Question: Which “viability change, negative = cytotoxic” value does the source give for `CN(C)[C@@H]1C(=O)C(C(N)=O)=C(O)[C@@]2(O)C(=O)C3=C(O)c4c(O)ccc(Cl)c4[C@@](C)(O)[C@H]3C[C@@H]12` here?
Answer: Its value is -5.84% (inactive).

Question: With `CC[C@H]1C[C@@H]2C[C@H]3c4[nH]c5ccc(OC)cc5c4CCN(C2)[C@@H]13` as the molecule, how does the “viability change, negative = cytotoxic” value read?
Answer: The value was -7.66% (inactive).

Question: With `c1ccc(Nc2ccc3ccccc3c2)cc1` as the molecule, how does the “viability change, negative = cytotoxic” value read?
Answer: Its value is -1.44% (inactive).

Question: Which Potency does the source give for `CCCCCCCCCCCCCCCC[N+](C)(C)C` here?
Answer: The Potency was 21.1 µM (active) and 21.9 µM (active) and 23.9 µM (active).

Question: With `CSCCCN=C=S` as the molecule, how does the “viability change, negative = cytotoxic” value read?
Answer: The value was -28.9% (inactive).

Question: Which “viability change, negative = cytotoxic” value does the source give for `Cn1cc(C2=C(c3cn(C4CCN(Cc5ccccn5)CC4)c4ccccc34)C(=O)NC2=O)c2ccccc21` here?
Answer: The value was 20.9% (inactive).

Question: For `Oc1ccc(C(c2ccc(O)cc2)(C(F)(F)F)C(F)(F)F)cc1`, which Potency is on record?
Answer: Its Potency is “inactive and 38.9 µM (active)”.

Question: For `CC(=O)/C=C/c1ccc2c(c1)OCO2`, which “viability change, negative = cytotoxic” value is on record?
Answer: The value was -5% [at 78.8 µM] (inactive).

Question: With `Clc1ccc(COC(Cn2ccnc2)c2ccc(Cl)cc2Cl)cc1` (stereo not given) as the molecule, how does the Potency read?
Answer: Its Potency is 45.7 µM (active) and 48.8 µM (active).

Question: For `[Cd+2].[Cl-].[Cl-]`, which Potency is on record?
Answer: Its Potency is 8.78 µM (active) and 2.45 µM (active).

Question: With `ClC(Cl)=C(c1ccc(Cl)cc1)c1ccc(Cl)cc1` as the molecule, how does the Potency read?
Answer: The Potency was “inactive”.

Question: For `C=CC(=O)OCC(COC(=O)C=C)(COC(=O)C=C)COC(=O)C=C`, which Potency is on record?
Answer: Its Potency is 6.92 µM (active).

Question: With `CC1(C)CN=C(NN=C(/C=C/c2ccc(C(F)(F)F)cc2)/C=C/c2ccc(C(F)(F)F)cc2)NC1` as the molecule, how does the Potency read?
Answer: The Potency was 11 µM (active).

Question: Which Potency does the source give for `ClC1=C(Cl)C2(Cl)C3C(Cl)C(Cl)CC3C1(Cl)C2(Cl)Cl` (stereo not given) here?
Answer: Its Potency is 54.8 µM (active) and 49 µM (active).

test: qHTS assay to identify small molecule agonists of the endoplasmic reticulum stress response signaling pathway - cell viability counter screen (AID 1159517; calls by dose curve;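 for activity change, negative = cytotoxicity: HeLa cells carrying an ER stress response element beta-lactamase reporter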); details: ESRE-bla HeLa viability, CellTiter-Glo luminescence, 5 h; series mostly up to 61 µM; activity change, negative = cytotoxicity: at the top concentration
Summary of the method: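 Luminescence readout: CellTiter-Glo, 30 min RT, same wells as the ESRE-bla reporter read. HeLa ESRE-bla, 1,500 cells/well, o/n 37 C; cpd 5 hr 37 C/5% CO2.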

Question: With `CCCCCCCCCCCCCCCC[n+]1ccccc1` as the molecule, how does the Potency read?
Answer: The Potency was 34.7 µM (active) and 34.2 µM (active) and 12 µM (active).

Question: Which “activity change, negative = cytotoxicity” value does the source give for `CCC(C)c1cc([N+](=O)[O-])cc([N+](=O)[O-])c1OC(=O)C=C(C)C` (stereo not given) here?
Answer: Its value is -6.53% (inactive).

Question: With `CC(=O)OC1(c2ccccc2)CCN(CCc2ccccc2)CC1` as the molecule, how does the “activity change, negative = cytotoxicity” value read?
Answer: Its value is 10.5% [at 78.8 µM] (inactive).

Question: Which Potency does the source give for `Oc1ccc(C2(c3ccc(O)cc3)CCCCC2)cc1` here?
Answer: Its Potency is 46.4 µM (active).

Question: For `ClC1=C(Cl)C2(Cl)C3C(Cl)C=CC3C1(Cl)C2(Cl)Cl` (stereo not given), which Potency is on record?
Answer: The Potency was 55.2 µM (active).

Question: For `CC(C)(C)c1cc([N+](=O)[O-])cc(C(C)(C)C)c1O`, which “activity change, negative = cytotoxicity” value is on record?
Answer: Its value is -25.6% (inactive).

Question: Which “activity change, negative = cytotoxicity” value does the source give for `CC(=O)C(Cl)(Cl)Cl` here?
Answer: The value was -9.87% (inactive).

Question: Which “activity change, negative = cytotoxicity” value does the source give for `CN(C)[C@@H]1C(=O)C(C(N)=O)=C(O)[C@@]2(O)C(=O)C3=C(O)c4c(O)ccc(Cl)c4[C@@](C)(O)[C@H]3C[C@@H]12` here?
Answer: The value was -22.2% (inactive).

Question: Which “activity change, negative = cytotoxicity” value does the source give for `CC[C@H]1C[C@@H]2C[C@H]3c4[nH]c5ccc(OC)cc5c4CCN(C2)[C@@H]13` here?
Answer: The value was 4.9% (inactive).

Question: For `c1ccc(Nc2ccc3ccccc3c2)cc1`, which “activity change, negative = cytotoxicity” value is on record?
Answer: Its value is -29.7% (inactive).

Question: For `CCCCCCCCCCCCCCCC[N+](C)(C)C`, which Potency is on record?
Answer: The Potency was 23.7 µM (active) and 43.6 µM (active).

Question: With `Cc1cc(C(C)(C)c2cc(C)c(O)c(C)c2)cc(C)c1O` as the molecule, how does the Potency read?
Answer: Its Potency is 59.6 µM (active).

Question: For `CSCCCN=C=S`, which Potency is on record?
Answer: Its Potency is 19.5 µM (active).

Question: With `Cn1cc(C2=C(c3cn(C4CCN(Cc5ccccn5)CC4)c4ccccc34)C(=O)NC2=O)c2ccccc21` as the molecule, how does the “activity change, negative = cytotoxicity” value read?
Answer: The value was -2.17% (inactive).

Question: Which “activity change, negative = cytotoxicity” value does the source give for `O=C(CCCN1CCC2(CC1)C(=O)NCN2c1ccccc1)c1ccc(F)cc1` here?
Answer: Its value is -8.24% (inactive).

Question: With `Clc1ccc(C(c2ccccc2Cl)C(Cl)(Cl)Cl)cc1` (stereo not given) as the molecule, how does the Potency read?
Answer: Its Potency is 43.9 µM (active).

Question: Which Potency does the source give for `Oc1ccc(C(c2ccc(O)cc2)(C(F)(F)F)C(F)(F)F)cc1` here?
Answer: The Potency was 49 µM (active).

Question: Which “activity change, negative = cytotoxicity” value does the source give for `CC(=O)/C=C/c1ccc2c(c1)OCO2` here?
Answer: Its value is -8.21% [at 78.8 µM] (inactive).

Question: For `CC(C)Oc1cccc(NC(=O)c2ccccc2C(F)(F)F)c1`, which “activity change, negative = cytotoxicity” value is on record?
Answer: The value was -0.0307% (inactive).

Question: With `Clc1ccc(COC(Cn2ccnc2)c2ccc(Cl)cc2Cl)cc1` (stereo not given) as the molecule, how does the Potency read?
Answer: The Potency was 61.4 µM (active).

Question: Which “activity change, negative = cytotoxicity” value does the source give for `[Cd+2].[Cl-].[Cl-]` here?
Answer: Its value is -0.393% (inactive).

Question: Which Potency does the source give for `ClC(Cl)=C(c1ccc(Cl)cc1)c1ccc(Cl)cc1` here?
Answer: The Potency was 54.9 µM (active).

Question: Which Potency does the source give for `C=CC(=O)OCC(COC(=O)C=C)(COC(=O)C=C)COC(=O)C=C` here?
Answer: Its Potency is 12.3 µM (active).

Question: For `CC1(C)CN=C(NN=C(/C=C/c2ccc(C(F)(F)F)cc2)/C=C/c2ccc(C(F)(F)F)cc2)NC1`, which Potency is on record?
Answer: The Potency was 49 µM (active).

Question: Which Potency does the source give for `COc1cccc2c1C(=O)c1c(O)c3c(c(O)c1C2=O)C[C@@](O)(C(=O)CO)CC3OC1CC(N2CCOC(OC)C2)C(O)C(C)O1` (stereo not given in full) here?
Answer: Its Potency is 0.952 µM (active).

Question: For `ClC1=C(Cl)C2(Cl)C3C(Cl)C(Cl)CC3C1(Cl)C2(Cl)Cl` (stereo not given), which Potency is on record?
Answer: The Potency was 49 µM (active).
